# Shiga inhibitor: Shiga toxin inhibition; inhibition, % at 38.7 µM; 9.2% of 290,000 active; Vero cells, Shiga toxin protein synthesis inhibition reporter; in the data active = inhibition mostly above about 28%, no sharp cut-off; inactive = mostly below about 43%; note: 0% is about no effect
# Cycloheximide cs: counter-screen for Shiga toxin inhibitors: cycloheximide protein synthesis inhibition; max response, %; cell reporter, cycloheximide protein synthesis inhibition counterscreen; 12% of 300,000 active; in the data active = max response mostly above about 13%, no sharp cut-off; inactive = mostly below about 14%; note: read at 38.3 µM for the half of the compounds with a filed dose; 0% is about no effect
# Marburg entry inh: inhibitors of Marburg virus binding or cell entry; Marburg virus pseudotyped entry inhibition, cell reporter; Potency, µM (series often up to 37.8 µM), for inactives: top-dose activity change, negative = inhibition, actives largely listed as inhibitors; 1.8% of 300,000 active; AID 540276; calls by dose curve; tested in HEK293 cells; note: potency is the fitted concentration of half-maximal effect; % is set by controls: 0 for no effect and ±100 for the full control effect
# LASV entry inh: Lassa virus entry inhibition | Lassa virus pseudotype entry inhibition, cell reporter | Potency, µM (titrated, usually from 37.9 µM), for the others: at the highest dose activity change, negative = inhibition, usual class: inhibitors | 1.2% of 300,000 active; calls by dose curve; tested in HEK293 cells; note: potency is the fitted concentration of half-maximal effect; % is set by controls: 0 for no effect and ±100 for the full control effect; nearly all actives have a fitted effect of over 50% in size
# Numbers without * were called inactive; ? = inconclusive; / = not tested or not shown; + = active, no number; [ ] = remark or other dose. Rows were chosen to be rich in hits. Some 12% of all compounds tested hit in one or more screens of this group.
SMILES,Shiga inhibitor,Cycloheximide cs,Marburg entry inh,LASV entry inh
COCCN(CCOC)C(=O)c1ccc(CSc2nc3ccccc3s2)cc1,53*,32*,?,?
O=C(NCc1ccccc1)C(c1ccccc1)N(Cc1cccs1)C(=O)c1cnccn1 (centres undefined),19,-1,21µM*,-6%
CC(C)(C)c1ccc(OCc2ccc(C(=O)N3CCOCC3)o2)cc1,115*,54*,?,7.9µM*
C/C(CC(=O)Nc1ccc(Cl)cc1Cl)=N\NC(=O)c1ccco1,116*,37*,?,-4%
COc1cccc(-c2nnc(NC(=O)c3ccccc3Br)o2)c1,66*,35*,/,/
COc1ccc(/C=C/C(=O)c2ccc3c(c2)OCO3)cc1OC,/,/,?,4%
COC(=O)c1c(-c2cccs2)csc1NC(=O)COc1ccc(C(C)(C)C)cc1,/,/,5%[46.1 µM],2%[46.1 µM]
Cn1nc(NC(=O)C2CCC2C(=O)O)c2c(F)cccc21 (centres undefined),-6,-1,/,/
C#CCNC(=O)C1=C[C@H](c2ccc(Br)cc2)C[C@H](OCCCCO)O1,31*,12*,/,/
O=C(NC1CCCN(Cc2ccc(Cl)cc2)C1)c1cccc(N2CCCC2=O)c1 (centres undefined),-30,-2,-18%,-5%
CC(=O)c1cccc(NC(=O)C(Cc2ccccc2)NS(=O)(=O)c2ccc(Br)s2)c1 (centres undefined),/,/,-2%[46.1 µM],3%[46.1 µM]
Fc1ccc(-c2nnn(Cc3nc4ccccc4s3)n2)cc1,36,12*,-1%,29%
C=CCSC1=NNC(c2ccc(C(C)(C)C)cc2)=NN1,79*,32*,6%,-1%
O=C(N=C1N=C2C=CC=CN2Cc2ccccc21)c1ccc(S(=O)(=O)N2CCCC2)cc1,97*,55*,9%[46.1 µM],-3%
CNC(=O)COc1ccc(C=O)cc1OC,-6,-1,?,4%
CCn1nc(C)cc1-c1nnc(Sc2ncc([N+](=O)[O-])s2)n1C,-8,-4,/,/
Cc1cc(O)ccc1Nc1nc(-c2cccs2)cs1,69*,36*,?,?
O=C(Cn1cc([N+](=O)[O-])ccc1=O)NCc1ccc(Cl)cc1Cl,24*,33*,15%[46.1 µM],18%[46.1 µM]
O=C(O)CC(C(=O)O)n1nc(-c2ccccc2)cc1-c1ccccc1 (centres undefined),73,39*,?,4%
COc1ccc(C(=O)c2cc3cccc(OC)c3o2)cc1,98*,41*,10%[46.1 µM],?
COc1ccccc1N1CCN(Cc2nc(-c3cc(OC)c(OC)c(OC)c3)no2)CC1,/,/,-20%[46.1 µM],-17%[46.1 µM]
N#Cc1c(NC(=O)CSc2ncn[nH]2)sc2c1CCCC2,-27,-5,?,2.3µM*
CCOC(=O)/C(=C/C1=CC(=C/N(C)C)/C(=O)O1)C(C)=O,7,-2,-2%[46.1 µM],7%
COc1ccc(CCNC(=O)C2CCCN(S(C)(=O)=O)C2)cc1 (centres undefined),5,0,-1%[46.1 µM],17%[46.1 µM]
Cc1ccc(-n2nnnc2CNC(=O)C(C)C)cc1C,/,/,/,-16%[46.1 µM]
SMILES,Shiga inhibitor,Cycloheximide cs,Marburg entry inh,LASV entry inh
O=C(/C=C/c1ccco1)NC(=S)Nc1ccccn1,109*,56*,8%[46.1 µM],16%
Cc1ccc(Nc2nc(-c3ccccc3)cs2)nc1,36,27*,/,/
O=c1c2c(nc3nc(NCc4cccc(Cl)c4)[nH]n13)CCC2,14,2,2%[46.1 µM],-9%
COc1ccccc1NC(=O)Nc1ccc2c(c1)nc(C)n2C,31,28*,-25%[46.1 µM],?
COc1ccc(S(=O)(=O)N(C)Cc2nc(-c3cccc(C)c3)no2)cc1,/,/,-15%[46.1 µM],-7%[46.1 µM]
COc1ccc(OC)c(NC(=O)C(C)N2c3cccc4cccc(c34)S2(=O)=O)c1 (centres undefined),-7,-2,-2%,8%
Cc1ccc(CCNC(=O)C23C[C@H]4C[C@@H](C2)CC(n2nnc(C)n2)(C4)C3)cc1,59,41*,-18%[46.1 µM],-3%[46.1 µM]
Cc1nc2c(o1)C(=O)c1ccccc1C2=Nc1ccccc1,/,/,?,11µM*
O=C(Cn1nc(Cl)nc1Cl)c1cc2ccccc2oc1=O,5,7,-10%,12%
COc1ccc(CC(=O)Nc2cccc(-c3nnc(-c4ccccc4)o3)c2)cc1OC,96*,49*,4.6µM*,7.3µM*
COc1cccc(C(=O)N2CCn3c2nc2ccccc23)c1,34,24*,-1%[46.1 µM],10%
S=C(Nc1ccc(Cl)cc1)N1CCCC1,36,30*,17%,6%
CNC(=O)Oc1cccc(-c2cn3cc(OC(=O)NC)ccc3n2)c1,+,37*,?,?
O=C(C[C@@H](c1ccco1)S(=O)(=O)c1ccccc1)c1ccc(F)cc1,/,/,4%,/
FC(F)Oc1ccc(NC(=S)NC2CCCCCCC2)cc1,65*,34*,?,?
COC(=O)c1nn(-c2ccc(OC)cc2)c(=O)cc1O,20,6,-14%[46.1 µM],4%[46.1 µM]
CCC1CCCCC1,-3,-6,/,/
Cc1ccc(NC(=O)c2ccc(NCc3ccc(F)cc3)nc2)cc1,-3,-3,21%[46.1 µM],8%
COc1cccc2cc(C(=O)OCc3ccccc3)c(=O)oc12,49*,54*,2%,17%
Cn1cccc1C(=O)OCC(=O)c1cc2ccccc2o1,62*,29*,?,?
O=C(Nc1ccc(Cc2ccncc2)cc1)c1cccc([N+](=O)[O-])c1,-23,23*,3%,10%
COc1ccccc1C(=O)Nc1cccc(C(=O)OCc2cc(=O)n3c4c(sc3n2)CCCC4)c1,/,/,/,1%[46.1 µM]
Cc1ccc2nc(N/N=C/c3ccccc3F)nc(-c3ccccc3)c2c1,9,-3,14%,6%
Cc1nn(CC(=O)NCc2ccc(F)cc2)c2ccccc12,/,/,-8%[46.1 µM],0%[46.1 µM]
CC(C)Cc1nnc(NC(=O)CCC(=O)NC2CCCCC2)s1,-2,12,21%[46.1 µM],-1%[46.1 µM]
SMILES,Shiga inhibitor,Cycloheximide cs,Marburg entry inh,LASV entry inh
COc1cccc(C(=O)O/N=C(\N)c2ccncc2)c1OC,27*,35*,?,?
O=C(Nc1cccc(O)c1)c1ccccc1[N+](=O)[O-],-15,0,13%[46.1 µM],-2%[46.1 µM]
O=C(N/N=C/c1ccc(O)cc1O)/C(=C/c1ccccc1)CCO,-2,19*,?,?
O=C(OC(C(=O)Nc1ccc([N+](=O)[O-])cc1Br)c1ccccc1)c1ccccc1 (centres undefined),-7,-3,3.5µM*,-2%
Fc1cccc2sc(Nc3nnc(-c4ccco4)o3)nc12,171*,40*,?,?
CC(C)[C@@H](OCc1ccccc1)[C@H](C)/C=N\OC[C@@H](O)[C@@H]1O[C@@H]2OC(C)(C)O[C@@H]2[C@H]1O,/,/,-5%[14.2 µM],/
CCOC(=O)N1CCC(NC(=O)Cn2ncc3c4ccccc4n(C)c3c2=O)CC1,34*,22*,7%,10%
O=C(CSc1nc2c(c(=O)[nH]1)CCCC2)Nc1cccc(O)c1,/,/,2%[46.1 µM],-18%[46.1 µM]
CCOC(=S)SCc1cn2ccc(C)cc2n1,12,34*,-1%,22%
Cc1ccccc1-n1c(SCC(=O)Nc2ccccc2Cl)nc2n[nH]c(C)c2c1=N,-3,10,/,/

# Bioassay records as filed in PubChem BioAssay.
